Experimental data: PubChem BioAssay (NCI)
This is part of a sample that, as a whole, favours compounds with a hit. Of some 83,000 tested, about 20% had one in any assay.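 Interpretation: 100, growth as untreated; towards 0, rising growth inhibition; 0, no net growth; 0 to -100, cell death. Compounds scoring below 10 were considered active.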 Active and inactive are the calls of the source.

Each compound was assayed on COLO 205 colon (assay: NCI-60 one-dose screen, 48 h (100 = growth as untreated, 0 = no growth, -100 = all killed)). Conditions: 10 µM unless noted.
Experimental: Cells are grown in 96 well plates and exposed to the test compound for 48 hours. Compounds are tested at a single concentration, which is 10^-5 M for most compounds. The reported endpoint is percent growth (GI% or GIPRCNT), where numbers from 0 - 100% represent growth inhibition, and numbers from -100% - 0 represent cell death. For example, a value of 40 represents 60% growth inhibition. A value of 0 means no net growth occurred over the course of the experiment. A value of -40 indicates 40% of cells at the beginning of the experiment died by the end of the experiment. A value of -100 means all cells are dead at the end of the experiment.
NCI-60 Human Tumor Cell Lines Screen was performed using the standard one-dose NCI protocol, which is described in more detail at https://dtp.cancer.gov/discovery_development/nci-60/default.htm.
Compounds with GIPRCNT values below 10 were considered active. Activity score was based on GIPRCNT using the following formula: […]
Score is 0 for GIPRCNT values of 100 or above, 50 for GIPRCNT values of 0, and 100 for GIPRCNT values of -100.
For CCOC(=O)C1CCCN1C(=O)C1(NC(C)=O)CCCC1 (stereo not given), the growth was 105% (inactive).
In the case of O=C(N/N=C/c1coc2ccccc2c1=O)c1cc2oc(-c3ccccc3)cc2[nH]1, the growth is reported as 94.3% (inactive).
For CC(=O)N1CCN(CCNC(=O)n2cc(-c3ccncc3)c(-c3ccc(O)c(Cl)c3)n2)CC1, the growth was 119% (inactive).
With OCCN1CCCN(CCCN2c3ccccc3Sc3ccc(C(F)(F)F)cc32)CC1 the growth was -81.8% (active).
For COC1=C(OC)C(=O)c2ccccc2C1=O, the growth was 100% (inactive).
With CC(=O)NCCN the growth was 106% (inactive).
In the case of CC(=O)OCC(=O)[C@@]1(O)[C@H](C)C[C@H]2[C@@H]3C=C(C)C4=Cc5c(cnn5-c5ccc(F)cc5)C[C@]4(C)[C@H]3[C@@H](O)C[C@@]21C, the growth is reported as -39.2% (active).
In the case of [2H]c1nc(=Nc2cc(NC(=O)C=C)c(N(C)CCN(C)C)cc2OC)[nH]c(-c2cn(C([2H])([2H])[2H])c3ccccc23)c1[2H], the growth is reported as 29.4% (inactive).
With COc1ccc(C(=O)c2no[n+]([O-])c2C(=O)c2ccc(OC)cc2)cc1 the growth was -85.7% (active).
O=C(O)CC1Cc2ccccc2C1C(=O)O (stereo not given) was tested, and the growth was 114% (inactive).
For CCCCCCCCCc1cc[n+](CC(=O)c2ccc([N+](=O)[O-])cc2)cc1, the growth was -76.9% (active).
In the case of Nc1nc(-c2cccc(Br)c2)cc(-c2cc3ccccc3oc2=O)n1, the growth is reported as 113% (inactive).
With O=C(Nn1cnc2ccccc21)N1CCCC1 the growth was 117% (inactive).
In the case of CCCNC(=O)Oc1ccc(/C(=C(/C)Cc2ccc(OC)cc2)c2ccc(OCCN3CCCCC3)cc2)cc1, the growth is reported as 79% (inactive).
For COc1cc(-c2nn(-c3ccc(NC(=O)c4ccc(Cl)c(Cl)c4)cc3)cc2-c2ccncc2)ccc1Cl, the growth was 52.6% (inactive).
COCn1c(C(=O)OC)cc2oc(/C=C3/SC(=S)N(N)C3=O)cc21 was tested, and the growth was 110% (inactive).
CCOC(=O)CSSCC(=O)OCC was tested, and the growth was 113% (inactive).
In the case of COc1cc(OC)c2c(=O)cc(-c3ccccc3)oc2c1, the growth is reported as 117% (inactive).
CCOc1ccc2nc3ccc(Cl)cc3nc2c1 was tested, and the growth was 114% (inactive).
CC(=O)c1nn(-c2ccc(C)cc2)cc1C(=O)c1cc2c(ccc3ccccc32)oc1=O was tested, and the growth was 107% (inactive).
With C[C@]12C=CC(=O)C=C1[C@@H](F)C[C@@H]1[C@@H]2[C@@H](O)C[C@@]2(C)[C@H]1CC[C@]2(O)C(=O)CO the growth was 106% (inactive).
With Cc1cc(CSc2ccc(Cl)cc2)ccc1N the growth was 107% (inactive).
For COc1cc(NC(C)CCCN)c2nc(C)ccc2c1OC (stereo not given), the growth was 60.5% (inactive).
C/C=C/C/C=C/[C@H](C)C[C@H](O)[C@@H]1C[C@@H]2O[C@H]2/C=C/[C@@H]2OC(C)(C)O[C@H]2/C=C/C[C@H](C)CC(=O)O1 was tested, and the growth was 61.1% (inactive).
With COc1cc2cc3cc4cc(OC)c(OC)cc4c(C)[n+]3cc2cc1OC (tested in a mixture with another compound) the growth was 111% (inactive).
In the case of COC1=CC(c2ccc[nH]2)=N/C1=C\c1[nH]c(C)c(C(=O)CCCCC(=O)NC(C)(C)C)c1C, the growth is reported as 44.4% (inactive).
In the case of O=C(Nc1ccc(-n2cc(-c3ccncc3)c(-c3ccc(Cl)c(O)c3)n2)cc1)c1ccc(Cl)c(C(F)(F)F)c1, the growth is reported as -1.56% (active).
For COC(=O)C(Cc1cnc[nH]1)N1CC(=O)N2[C@@H](c3ccccc3)SC[C@H]2C1=O (stereo not given in full), the growth was 124% (inactive).
In the case of COc1cc(-c2nc3c(c(C)nc4c3nnn4-c3ccccc3)c(=O)o2)cc(OC)c1OC, the growth is reported as 113% (inactive).
In the case of CCCCCCC(C(=O)OCC)(C(=O)OCC)C1CCCCCC1, the growth is reported as 102% (inactive).
For COc1cc(/C=C/C(=O)c2ccc(F)cc2)ccc1OCCCCOc1cc2c(cc1OC)C(=O)N1CCCC1C=N2 (stereo not given), the growth was -45.2% (active).
With CCCCCCCCCCCCCCCCCC1=NCCN1CCNC(C)=O the growth was 92.6% (inactive).
COc1cc([C@@H]2c3cc4c(cc3[C@H](O)[C@H]3COC[C@@H]23)OCO4)cc(OC)c1OC was tested, and the growth was 96.7% (inactive).
COc1ccccc1Cn1cc2c(c1)-c1oncc1CC2 was tested, and the growth was -28.2% (active).
COc1ccc2c(c1)cn1c3ccc(O)cc3[nH]c(=O)c21 was tested, and the growth was 4.21% (active).
O=c1c2c(c3ccccc3n1-c1ccccc1)NC(=S)NC2c1ccccc1 (stereo not given) was tested, and the growth was 113% (inactive).
In the case of CCCCCCCCCCCCOC(=O)/C=C\C(=O)NC(N)=O, the growth is reported as 111% (inactive).
COC(=O)c1ccc2[nH]c(O)c(C(=Nc3ccc(N(C)C(=O)CN4CCN(C)CC4)cc3)c3ccc(OC)cc3)c2c1 was tested, and the growth was 0.878% (active).
CC[C@@H](C)/C=C(C)/C=C/C(=O)c1c(O)c(-c2ccc(OC(=O)[C@@]34CC[C@@](C)(C(=O)O3)C4(C)C)cc2)cn(O)c1=O was tested, and the growth was 112% (inactive).
In the case of CC(C)CSc1nc(-c2ccc(F)cc2)c(C#N)c(N2CCCCC2)n1, the growth is reported as 96.2% (inactive).
